# Experimental data reported in PMC11006913.
# Numbering of substitutions follows the chain as printed.
# Columns and labels:
# Assay in all cases: PBM; 200 nM protein, PBS
# Details in all cases: dsDNA, one strand shown
# HOXB4 [1] = biological target: HOXB4 (Homo sapiens, UniProt P17483 148-234)
# VENTX [2] = biological target: T1, VENTX (Homo sapiens, UniProt O95231 78-163, R121Q)
# T1 sequence: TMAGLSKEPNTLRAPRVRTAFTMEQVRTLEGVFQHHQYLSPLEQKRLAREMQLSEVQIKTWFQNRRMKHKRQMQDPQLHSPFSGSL
# HOXA4 [3] = biological target: HOXA4 (Homo sapiens, UniProt Q00056 201-287, W262R)
# ALX4 = ALX4 (Homo sapiens, UniProt Q9H161 200-286)
# PRRX1 [4] = biological target: PRRX1 (Homo sapiens, UniProt P54821 80-166, F113S)
# VENTX [5] = biological target: T2, VENTX (Homo sapiens, UniProt O95231 78-163, Y115F)
# T2 sequence: T1 sequence with Y38F, Q44R
# HOXB6 [6] = biological target: HOXB6 (Homo sapiens, UniProt P17509 132-218, K202E)
# HOXA2 [7] = biological target: HOXA2 (Homo sapiens, UniProt O43364 129-215, R185T)
# HOXA4 [8] = biological target: HOXA4 (Homo sapiens, UniProt Q00056 201-287, R217L)
# HOXB4 [9] = biological target: HOXB4 (Homo sapiens, UniProt P17483 148-234, V174I)
# PAX4 = biological target: T3, PAX4 (Homo sapiens, UniProt O43316 9-242, R200Q)
# T3 sequence: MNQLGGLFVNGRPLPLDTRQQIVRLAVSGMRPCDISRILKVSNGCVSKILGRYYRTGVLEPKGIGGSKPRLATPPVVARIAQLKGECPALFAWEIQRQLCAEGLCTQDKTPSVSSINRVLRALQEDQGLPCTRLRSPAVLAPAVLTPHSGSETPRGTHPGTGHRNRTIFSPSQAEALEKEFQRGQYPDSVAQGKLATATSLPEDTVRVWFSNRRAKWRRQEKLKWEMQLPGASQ
# HOXA2 [10] = biological target: HOXA2 (Homo sapiens, UniProt O43364 129-215, R185K)
# HOXA4 [11] = biological target: HOXA4 (Homo sapiens, UniProt Q00056 201-287)
# MSX2 [12] = biological target: MSX2 (Homo sapiens, UniProt P35548 130-214)
# MSX2 [13] = biological target: MSX2 (Homo sapiens, UniProt P35548 130-214, F161Y)
# VAX1 [14] = biological target: VAX1 (Homo sapiens, UniProt Q5SQQ9 86-172, T142I)
# HOXA4 [15] = biological target: HOXA4 (Homo sapiens, UniProt Q00056 201-287, W262F)
# PRRX1 [16] = biological target: PRRX1 (Homo sapiens, UniProt P54821 80-166)
# VAX1 [17] = biological target: VAX1 (Homo sapiens, UniProt Q5SQQ9 86-172, K157R)
# HOXB6 [18] = biological target: HOXB6 (Homo sapiens, UniProt P17509 132-218)
# Sequence of HOXB6 (Homo sapiens, UniProt P17509 132-218) (P17509 132-218): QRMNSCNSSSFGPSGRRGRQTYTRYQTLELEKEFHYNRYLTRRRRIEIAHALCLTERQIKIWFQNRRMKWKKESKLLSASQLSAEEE
# Sequence of HOXB4 (Homo sapiens, UniProt P17483 148-234) (P17483 148-234): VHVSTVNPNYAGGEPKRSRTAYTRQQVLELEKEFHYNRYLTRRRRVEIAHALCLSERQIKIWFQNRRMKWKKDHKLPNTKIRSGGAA
# Sequence of MSX2 (Homo sapiens, UniProt P35548 130-214, F161Y) (P35548 130-214 F161Y): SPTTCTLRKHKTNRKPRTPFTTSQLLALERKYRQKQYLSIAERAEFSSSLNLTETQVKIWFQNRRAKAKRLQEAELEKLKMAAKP
# Sequence of ALX4 (Q9H161 200-286): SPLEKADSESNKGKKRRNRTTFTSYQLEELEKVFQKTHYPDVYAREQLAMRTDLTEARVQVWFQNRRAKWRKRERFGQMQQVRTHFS
# Sequence of PRRX1 (Homo sapiens, UniProt P54821 80-166) (P54821 80-166): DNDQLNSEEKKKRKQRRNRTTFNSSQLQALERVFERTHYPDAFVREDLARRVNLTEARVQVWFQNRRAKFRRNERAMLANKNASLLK
# Sequence of PRRX1 (Homo sapiens, UniProt P54821 80-166, F113S) (P54821 80-166 F113S): as the sequence (P54821 80-166) above, with F34S counted along it
# Sequence of HOXA4 (Homo sapiens, UniProt Q00056 201-287, W262F) (Q00056 201-287 W262F): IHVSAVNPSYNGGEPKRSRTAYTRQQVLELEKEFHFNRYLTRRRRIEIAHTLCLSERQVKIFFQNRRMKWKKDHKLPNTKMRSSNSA
# Sequence of HOXA4 (Homo sapiens, UniProt Q00056 201-287) (Q00056 201-287): as the sequence (Q00056 201-287 W262F) above, with F62W counted along it
# Sequence of VAX1 (Homo sapiens, UniProt Q5SQQ9 86-172, T142I) (Q5SQQ9 86-172 T142I): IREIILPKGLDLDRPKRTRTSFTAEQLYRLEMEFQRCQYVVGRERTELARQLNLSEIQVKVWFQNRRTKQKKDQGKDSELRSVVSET
# Sequence of VAX1 (Homo sapiens, UniProt Q5SQQ9 86-172, K157R) (Q5SQQ9 86-172 K157R): as the sequence (Q5SQQ9 86-172 T142I) above, with I57T, K72R counted along it
# Sequence of HOXA4 (Homo sapiens, UniProt Q00056 201-287, W262R) (Q00056 201-287 W262R): as the sequence (Q00056 201-287 W262F) above, with F62R counted along it
# Sequence of HOXB4 (Homo sapiens, UniProt P17483 148-234, V174I) (P17483 148-234 V174I): as the sequence (P17483 148-234) above, with V27I counted along it
# Sequence of HOXA2 (Homo sapiens, UniProt O43364 129-215, R185T) (O43364 129-215 R185T): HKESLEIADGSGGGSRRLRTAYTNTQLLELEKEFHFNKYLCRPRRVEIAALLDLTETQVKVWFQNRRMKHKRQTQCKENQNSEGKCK
# Sequence of MSX2 (Homo sapiens, UniProt P35548 130-214) (P35548 130-214): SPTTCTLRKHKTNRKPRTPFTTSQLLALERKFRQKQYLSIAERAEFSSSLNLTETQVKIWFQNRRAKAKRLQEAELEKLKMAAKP
# Sequence of HOXA2 (Homo sapiens, UniProt O43364 129-215, R185K) (O43364 129-215 R185K): as the sequence (O43364 129-215 R185T) above, with T57K counted along it
# Sequence of HOXB6 (Homo sapiens, UniProt P17509 132-218, K202E) (P17509 132-218 K202E): as the sequence (P17509 132-218) above, with K71E counted along it
# Sequence of HOXA4 (Homo sapiens, UniProt Q00056 201-287, R217L) (Q00056 201-287 R217L): as the sequence (Q00056 201-287 W262F) above, with R17L, F62W counted along it
Sequence,binding signal (HOXB4 [1]),binding signal (VENTX [2]),binding signal (HOXA4 [3]),binding signal (ALX4),binding signal (PRRX1 [4]),binding signal (VENTX [5]),binding signal (HOXB6 [6]),binding signal (HOXA2 [7]),binding signal (HOXA4 [8]),binding signal (HOXB4 [9]),binding signal (PAX4),binding signal (HOXA2 [10]),binding signal (HOXA4 [11]),binding signal (MSX2 [12]),binding signal (MSX2 [13]),binding signal (VAX1 [14]),binding signal (HOXA4 [15]),binding signal (PRRX1 [16]),binding signal (VAX1 [17]),binding signal (HOXB6 [18])
CATAATTA,"13.6 upbm affinity estimate (log intensity, higher = more binding, comparable within an allelic series)","12 upbm affinity estimate (log intensity, higher = more binding, comparable within an allelic series)","10.9 upbm affinity estimate (log intensity, higher = more binding, comparable within an allelic series)","14.2 upbm affinity estimate (log intensity, higher = more binding, comparable within an allelic series)","11.6 upbm affinity estimate (log intensity, higher = more binding, comparable within an allelic series)","11.9 upbm affinity estimate (log intensity, higher = more binding, comparable within an allelic series)","10.2 upbm affinity estimate (log intensity, higher = more binding, comparable within an allelic series)","13.6 upbm affinity estimate (log intensity, higher = more binding, comparable within an allelic series)","12.7 upbm affinity estimate (log intensity, higher = more binding, comparable within an allelic series)","14.4 upbm affinity estimate (log intensity, higher = more binding, comparable within an allelic series)","12.1 upbm affinity estimate (log intensity, higher = more binding, comparable within an allelic series)","13.8 upbm affinity estimate (log intensity, higher = more binding, comparable within an allelic series)","14.3 upbm affinity estimate (log intensity, higher = more binding, comparable within an allelic series)","13.9 upbm affinity estimate (log intensity, higher = more binding, comparable within an allelic series)","13.5 upbm affinity estimate (log intensity, higher = more binding, comparable within an allelic series)","13.6 upbm affinity estimate (log intensity, higher = more binding, comparable within an allelic series)","12.2 upbm affinity estimate (log intensity, higher = more binding, comparable within an allelic series)","13.6 upbm affinity estimate (log intensity, higher = more binding, comparable within an allelic series)","13.7 upbm affinity estimate (log intensity, higher = more binding, comparable within an allelic series)","12.4 upbm affinity estimate (log intensity, higher = more binding, comparable within an allelic series)"
AGTAATTA,"13.6 upbm affinity estimate (log intensity, higher = more binding, comparable within an allelic series)","12.5 upbm affinity estimate (log intensity, higher = more binding, comparable within an allelic series)","10.9 upbm affinity estimate (log intensity, higher = more binding, comparable within an allelic series)","14.3 upbm affinity estimate (log intensity, higher = more binding, comparable within an allelic series)","11.7 upbm affinity estimate (log intensity, higher = more binding, comparable within an allelic series)","12.6 upbm affinity estimate (log intensity, higher = more binding, comparable within an allelic series)","10.3 upbm affinity estimate (log intensity, higher = more binding, comparable within an allelic series)","13.9 upbm affinity estimate (log intensity, higher = more binding, comparable within an allelic series)","13.1 upbm affinity estimate (log intensity, higher = more binding, comparable within an allelic series)","14.4 upbm affinity estimate (log intensity, higher = more binding, comparable within an allelic series)","12.3 upbm affinity estimate (log intensity, higher = more binding, comparable within an allelic series)","14 upbm affinity estimate (log intensity, higher = more binding, comparable within an allelic series)","14.3 upbm affinity estimate (log intensity, higher = more binding, comparable within an allelic series)","14.2 upbm affinity estimate (log intensity, higher = more binding, comparable within an allelic series)","13.9 upbm affinity estimate (log intensity, higher = more binding, comparable within an allelic series)","13.9 upbm affinity estimate (log intensity, higher = more binding, comparable within an allelic series)","12.6 upbm affinity estimate (log intensity, higher = more binding, comparable within an allelic series)","13.6 upbm affinity estimate (log intensity, higher = more binding, comparable within an allelic series)","13.9 upbm affinity estimate (log intensity, higher = more binding, comparable within an allelic series)","12.7 upbm affinity estimate (log intensity, higher = more binding, comparable within an allelic series)"
TAATTACA,"13.6 upbm affinity estimate (log intensity, higher = more binding, comparable within an allelic series)","12.2 upbm affinity estimate (log intensity, higher = more binding, comparable within an allelic series)","10.8 upbm affinity estimate (log intensity, higher = more binding, comparable within an allelic series)","14.2 upbm affinity estimate (log intensity, higher = more binding, comparable within an allelic series)","11.6 upbm affinity estimate (log intensity, higher = more binding, comparable within an allelic series)","12.2 upbm affinity estimate (log intensity, higher = more binding, comparable within an allelic series)","10.2 upbm affinity estimate (log intensity, higher = more binding, comparable within an allelic series)","13.9 upbm affinity estimate (log intensity, higher = more binding, comparable within an allelic series)","12.9 upbm affinity estimate (log intensity, higher = more binding, comparable within an allelic series)","14.4 upbm affinity estimate (log intensity, higher = more binding, comparable within an allelic series)","12.3 upbm affinity estimate (log intensity, higher = more binding, comparable within an allelic series)","14 upbm affinity estimate (log intensity, higher = more binding, comparable within an allelic series)","14.2 upbm affinity estimate (log intensity, higher = more binding, comparable within an allelic series)","14.1 upbm affinity estimate (log intensity, higher = more binding, comparable within an allelic series)","13.7 upbm affinity estimate (log intensity, higher = more binding, comparable within an allelic series)","13.6 upbm affinity estimate (log intensity, higher = more binding, comparable within an allelic series)","12.3 upbm affinity estimate (log intensity, higher = more binding, comparable within an allelic series)","13.5 upbm affinity estimate (log intensity, higher = more binding, comparable within an allelic series)","13.6 upbm affinity estimate (log intensity, higher = more binding, comparable within an allelic series)","12.5 upbm affinity estimate (log intensity, higher = more binding, comparable within an allelic series)"
GTAATTAC,"13.7 upbm affinity estimate (log intensity, higher = more binding, comparable within an allelic series)","12.4 upbm affinity estimate (log intensity, higher = more binding, comparable within an allelic series)","10.8 upbm affinity estimate (log intensity, higher = more binding, comparable within an allelic series)","14.3 upbm affinity estimate (log intensity, higher = more binding, comparable within an allelic series)","11.5 upbm affinity estimate (log intensity, higher = more binding, comparable within an allelic series)","12.4 upbm affinity estimate (log intensity, higher = more binding, comparable within an allelic series)","10.4 upbm affinity estimate (log intensity, higher = more binding, comparable within an allelic series)","14.1 upbm affinity estimate (log intensity, higher = more binding, comparable within an allelic series)","13.2 upbm affinity estimate (log intensity, higher = more binding, comparable within an allelic series)","14.4 upbm affinity estimate (log intensity, higher = more binding, comparable within an allelic series)","12.5 upbm affinity estimate (log intensity, higher = more binding, comparable within an allelic series)","14.3 upbm affinity estimate (log intensity, higher = more binding, comparable within an allelic series)","14.3 upbm affinity estimate (log intensity, higher = more binding, comparable within an allelic series)","14.2 upbm affinity estimate (log intensity, higher = more binding, comparable within an allelic series)","13.9 upbm affinity estimate (log intensity, higher = more binding, comparable within an allelic series)","13.9 upbm affinity estimate (log intensity, higher = more binding, comparable within an allelic series)","12.5 upbm affinity estimate (log intensity, higher = more binding, comparable within an allelic series)","13.5 upbm affinity estimate (log intensity, higher = more binding, comparable within an allelic series)","13.9 upbm affinity estimate (log intensity, higher = more binding, comparable within an allelic series)","12.8 upbm affinity estimate (log intensity, higher = more binding, comparable within an allelic series)"
